Experimental findings from PubChem BioAssay (EPA / NIEHS) are described below.

Inconclusive results are not listed. Activity calls are given as the source filed them. Rule for the calls: active = hit-call score of the fitted dose curve at least 0.9, where 1 is the maximum; inconclusive = response in the unintended direction; inactive = score below 0.9.

rat Thyrotropin Releasing Hormone Receptor (TRH), Trhr (gene 25570), sequence (Q01717 whole entry, looked up): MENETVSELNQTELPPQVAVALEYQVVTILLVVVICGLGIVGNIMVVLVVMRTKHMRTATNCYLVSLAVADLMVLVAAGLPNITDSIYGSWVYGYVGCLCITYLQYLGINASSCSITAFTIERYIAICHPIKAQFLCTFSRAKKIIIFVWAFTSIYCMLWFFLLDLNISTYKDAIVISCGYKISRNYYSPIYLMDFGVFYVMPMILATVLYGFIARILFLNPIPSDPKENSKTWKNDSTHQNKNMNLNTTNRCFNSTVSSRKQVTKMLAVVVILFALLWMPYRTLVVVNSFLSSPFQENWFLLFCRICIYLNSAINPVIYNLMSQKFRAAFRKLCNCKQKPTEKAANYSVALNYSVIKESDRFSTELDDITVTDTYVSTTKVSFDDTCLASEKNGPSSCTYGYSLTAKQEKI

For this test, the target named is rat Thyrotropin Releasing Hormone Receptor (TRH), Trhr (gene 25570) (UniProt Q01717). Description: NVS_GPCR_rTRH: NovaScreen (NVS) G Protein-Coupled Receptor Assay for rat Thyrotropin Releasing Hormone Receptor (TRH) (AID 2283329).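 Note: hit means lower bound tracer signal versus DMSO baseline.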 As for the experimental part:
NVS_GPCR_rTRH is a biochemical, single-readout assay that uses extracted gene-proteins from Rat forebrain membranes in a tissue-based cell-free assay. Measurements were taken 4 hours after chemical dosing in a 48-well plate.NVS_GPCR_rTRH is one of one assay component(s) measured or calculated from the NVS_GPCR_rTRH assay. It is designed to make measurements of radioligand binding, a form of binding reporter, as detected with scintillation counting signals by Filter-based radiodetection technology.Data from the assay component NVS_GPCR_rTRH was analyzed into 1 assay endpoint. This assay endpoint, NVS_GPCR_rTRH, was analyzed in the positive analysis fitting direction relative to DMSO as the negative control and baseline of activity. Using a type of binding reporter, loss-of-signal activity can be used to understand changes in the binding as they relate to the gene Trhr. Furthermore, this assay endpoint can be referred to as a primary readout, because the performed assay has only produced 1 assay endpoint. To generalize the intended target to other relatable targets, this assay endpoint is annotated to the gpcr intended target family, where the subfamily is rhodopsin-like receptor.
Binding assays used specific radioligands (tritiated, iodinated) with non-radioactive competitive displacement ligands in agonist or antagonist protocols (as indicated) and various reference compounds and inhibitors to titrate specific binding to receptors and transporters. Most enzyme assays (CYPs, kinases, phosphatases, proteases, HDACs) used recombinant protein and specific substrates (fluorescence mostly, some colorimetric and radioactive) and inhibitors, followed by a biochemical separation of substrate and product. All assays for the biochemical HTS were initially run in duplicate at a single concentration (10 uM for CYP450 assays and 25 uM for all others). […] Each assay was run with positive and negative controls, and concurrent controls on every plate. The follow-up (secondary) screen tested active chemical-pairs in concentration series, as well as a few additional assays not tested in the primary screen, some selected negative inactives, and several cases re-run in the concentration series for confirmatory purposes.
With `CC(=O)N(C)C`, the molecule was classed as inactive.

On to `OCC=Cc1ccccc1`, for which the molecule was classed as inactive.

In the case of `CC(=O)c1ccc2ccccc2c1`, the molecule was classed as inactive.

Turning to `O=C(c1ccc(OCCN2CCCCC2)cc1)c1c(-c2ccc(O)cc2)sc2cc(O)ccc12`, the result was inactive.

For `c1coc(CNc2ncnc3nc[nH]c23)c1`, the call was inactive.

Take `CCCc1ccc(N)cc1`: the outcome was inactive.

Regarding `C1CCCNCC1`, the outcome was inactive.

For the molecule `CCO[Si](CC)(OCC)OCC`, the call was inactive.

On to `O=Cc1ccccc1O`, for which the result was inactive.

With `CCCCCCCCOS(=O)(=O)O`, the outcome was inactive.

In the case of `CCC(C)(C)C1CCC(OC)CC1` (centres undefined), the result was inactive.

Consider `CC(C)C(=O)c1ccccc1`, for which the call was inactive.

With `CCCCCC(=O)O[C@]1(C(C)=O)CC[C@H]2[C@@H]3CCC4=CC(=O)CC[C@]4(C)[C@H]3CC[C@@]21C`, the molecule was classed as inactive.

Regarding `CC(C)(C)c1cccc(O)c1`, the molecule was classed as inactive.

On to `NC(N)=S`, for which the call was inactive.

Regarding `CC12CCC(C1)C(C)(C)C2O` (centres undefined), the result was inactive.

Regarding `O=S(=O)(O)c1cc(S(=O)(=O)O)c2c(N=Nc3ccccc3)c(O)ccc2c1`, the outcome was inactive.

Take `CCCCCCCCCCCCS`: the concentration at half-maximal activity (AC50) was 929 nM (active).

Consider `CCc1cccc(O)c1`, for which the call was inactive.

What is called AC50 is the concentration giving half of the maximal activity seen.
